Screening data: PubChem BioAssay, several laboratories
This is a sample that favours compounds with a hit; in the whole collection about 3.3% have one here.
UHRF1 binding – human UHRF1 methylated DNA binding inhibitors. Q96T88. UHRF1 binding to methylated oligo, TR-FRET. inhibition, % at 4.4 µM. 370,000 compounds, 0.75% hits. AID 687016; in the data active = inhibition above about 21%;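 also: UHRF1 SRA domain binding a hemimethylated CpG hairpin DNA probe; 0% = median of test compound wells and 100% = reference inhibitor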
PfGluPho inh – PfG6PD (Plasmodium falciparum) enzyme inhibition. PfGluPho enzyme, NADPH resazurin-diaphorase fluorescence. inhibition, % at 20 µM. 350,000 compounds, 0.78% hits. AID 504690;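 active = inhibition reaching at least a set limit at 20 µM in the primary screen, cut at about 59% in these data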;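 also: 0% = DMSO wells with substrate and 100% = DMSO wells lacking glucose-6-phosphate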
PRMT1 FP inh – PRMT1 (human) inhibition, primary screen; 370,000 compounds, 1.3% hits; inhibition, % at 2.79 µM; AID 652257; Q99873; recombinant PRMT1, activity-based probe fluorescence polarization;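 active = inhibition above about 21% made by adding two undisclosed values, limit read from the data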
Target sequence (Q99873 whole entry, looked up): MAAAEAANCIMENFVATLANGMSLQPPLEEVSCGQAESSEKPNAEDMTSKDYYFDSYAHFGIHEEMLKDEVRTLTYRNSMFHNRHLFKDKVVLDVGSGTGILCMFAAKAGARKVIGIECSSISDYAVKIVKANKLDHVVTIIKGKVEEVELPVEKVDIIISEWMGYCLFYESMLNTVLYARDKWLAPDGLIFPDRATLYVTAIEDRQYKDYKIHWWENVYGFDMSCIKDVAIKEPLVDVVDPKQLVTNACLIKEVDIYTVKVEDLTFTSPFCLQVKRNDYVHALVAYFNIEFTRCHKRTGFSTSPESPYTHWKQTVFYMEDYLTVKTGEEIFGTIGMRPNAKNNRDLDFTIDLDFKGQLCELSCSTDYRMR
MBD2 inh – blocks human MBD2 binding to methylated DNA; Q9UBB5; TR-FRET, MBD2 binding to methylated oligonucleotide; inhibition, % at 4.4 µM; 370,000 compounds, 0.31% hits; AID 686964; in the data active = inhibition above about 13%
M18AAP inhibitor – blocks P. falciparum M18 aspartyl aminopeptidase; recombinant PfM18AAP, H-Glu-NHMec fluorogenic cleavage; inhibition, % at 7.35 µM; 290,000 compounds, 1.2% hits; AID 1822;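 active = inhibition above the campaign mean inhibition over all tested compounds plus 3 SD, cut at about 28% in these data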;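 also: 0% = plate median of test compound wells and 100% = 2 mM ZnCl2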
Numbers without * were called inactive; nt = not tested or not shown.

SMILES	UHRF1 binding	PfGluPho inh	PRMT1 FP inh	MBD2 inh	M18AAP inhibitor
Cc1ccc(NC(=O)CSc2nnc(Cn3cnc4ccccc43)o2)c(C)c1	1	-17	0	0	5
O=S(=O)(c1ccc2c(c1)OCCO2)N1CCN(S(=O)(=O)c2c(F)cccc2F)CC1	0	nt	2	1	nt
COc1ccc(CNC(=O)c2ccc3c(c2)N(C)CCS3)cc1	0	37	5	-2	15
Oc1ccc(CCc2n[nH]c(=S)n2-c2ccc(F)cc2)cc1	2	41	-2	4	29*
Cc1ccc(NC(=S)N2CCN(c3ccccc3F)CC2)c(C)c1	24*	-17	-2	3	-20
Cc1ccccc1CN1CCC(Oc2ccc(C(=O)NCc3ccccn3)cc2)CC1	2	8	0	5	-1
O=C(C=C1SCCS1)/C=C/c1ccco1	1	42	22*	2	11
CC(C)C[C@@H]1COc2cccc(NCCO)c2S(=O)(=O)N1	8	nt	-1	0	nt
CCCCCCn1cc(CN2CC(N3CCN(C)CC3)CS2(=O)=O)nn1 (stereo not drawn)	17	nt	-1	12	nt
CC(C)NC[C@H](O)c1ccc(O)c(O)c1	-5	33	1	-2	nt
CCC/C(=N\NC(=O)c1cccc(C)c1)c1ccccc1	33*	9	-2	0	-2
CCOc1ccccc1C1C(C#N)=C(N)Oc2cc(N)ccc21 (stereo not drawn)	-5	13	8	-4	28*
O=C(NCc1ccc(F)cc1)c1ccc(NC(=O)C2CCCO2)cc1 (stereo not drawn)	38*	-4	-4	2	0
Cc1cccc(NC2=C/C(=N/S(=O)(=O)c3cccs3)c3ccccc3C2=O)c1	1	62*	1	-5	-2
CC(=O)NC1C(=O)N=C(SCC(=O)Nc2sc3c(c2C#N)CCCCCC3)NC1=O (stereo not drawn)	-3	-27	13	7	10
NNc1nc2c(-c3ccc(Cl)cc3)nnn2c2ccccc12	-1	14	-1	1	23
CCOc1ccc(-c2c(C(=O)N/N=C/c3ccco3)nnn2-c2nonc2N)cc1	-1	-8	5	1	13
CSc1nsc(SCC(=O)Nc2c(C)n(C)n(-c3ccccc3)c2=O)n1	-1	-3	22*	1	14
CCOC(=O)[C@H]1[C@H]2COc3ccccc3[C@@H]2N2C(=O)c3ccc(C)cc3NC(=O)[C@@]12C	-2	-14	-1	-3	nt
CC(=O)c1cccc(S(=O)(=O)NC2CC2)c1	0	3	23*	3	1
CC(C)(C)C(=O)NC1CCCCN(Cc2cccc(Cl)c2)C1=O (stereo not drawn)	-1	nt	-2	-2	nt
CNC(=O)c1cc2c(ccc3ccccc32)o1	-1	-3	-3	0	5
Cc1c(C(=O)Nc2ccc(F)c(F)c2)oc2ccc(S(=O)(=O)N3CCCCC3)cc12	23*	-5	2	4	9
Cc1nnc(NC(=O)CSc2nnc(-c3ccco3)o2)s1	nt	0	nt	nt	29*
Cc1c2ccccc2nc2c(F)c(NCCO)c(F)c(F)c12	-16	-17	27*	-10	19
SMILES	UHRF1 binding	PfGluPho inh	PRMT1 FP inh	MBD2 inh	M18AAP inhibitor
CC[C@H](CCC(=O)N(c1ccccc1)c1ccccc1)c1ccc(C)cc1	1	nt	-1	4	nt
Cc1sc2nc(COC(=O)CNC(=O)c3ccccc3Cl)[nH]c(=O)c2c1C	2	nt	-5	-4	nt
CC(C)OC(=O)C(C)(C)Oc1ccc(C(=O)c2ccc(Cl)cc2)cc1	-2	11	-2	-4	5
CCS(=O)(=O)N1CCC(C(=O)Nc2ccc(C(C)=O)cc2)CC1	2	-14	0	-5	-4
COc1cccc(/C=N/NC(=S)Nc2cccc(C(=O)O)c2)c1O	-13	-59	0	1	38*
Cc1[nH][nH]c(=O)c1C(c1c(C)[nH][nH]c1=O)c1cn(Cc2ccccc2Cl)c2ccccc12	23*	22	7	-5	2
O=C(NNC(=O)c1ccccc1O)c1ccc(Cl)c(S(=O)(=O)N2CCc3ccccc32)c1	-2	-66	2	-1	nt
CCOC(=O)c1ccc(Oc2cc(C)nc(Cl)n2)cc1	4	6	3	1	4
CCNc1nc(NCC)nc(N/N=C/c2ccc(OC)cc2)n1	53*	-5	5	3	-2
CCOC(=O)[C@H]1[C@H]2COc3cc(OC)ccc3[C@@H]2N2C(=O)N(c3cccc(Cl)c3)C(=O)[C@@]12C	nt	21	nt	nt	3
COc1ccccc1NCCC(=O)O	-3	-2	0	1	12
Cc1ccc(S(=O)(=O)/C(C#N)=C/c2c(N3CCC(C(N)=O)CC3)nc3c(C)cccn3c2=O)cc1	22*	7	1	9	1
CSc1cccc(NC(=S)N(CCCN2CCC(C)CC2)Cc2cccs2)c1	28*	12	1	4	6
O=[N+]([O-])c1cccc2c1ccc1ncccc12	49*	17	1	-2	-4
CC(=O)c1cccc(NC(=O)N2CCCC2C(=O)Nc2cccc(C)c2)c1 (stereo not drawn)	21*	-2	1	9	-4
CC1(C)Cc2c(C#N)c(N3CCOCC3)nc(-c3ccccc3)c2CO1	5	-7	0	0	1
CC(C)OC(=O)c1cn(-c2ccccc2)nc1-c1ccco1	1	23	23*	-6	-13
O=C(c1cc(-c2ccccc2)nc2ccccc12)N1CCCC1	4	-24	-8	-5	2
Cc1ccc(C)c(NC(=O)CN2C(=O)NC(C)(c3ccc4c(c3)OCCO4)C2=O)c1 (stereo not drawn)	70*	1	-2	-5	nt
Cn1c(Cc2cccs2)nnc1SCC(=O)Nc1ccc2c(c1)OCCO2	-2	nt	-1	3	nt
C[C@H](CO)N1C[C@H](C)[C@@H](CN(C)C(=O)c2cnccn2)Oc2cc(C#CCC3CCCC3)ccc2S1(=O)=O	23*	23	1	9	nt
NS(=O)(=O)c1cc(C(=O)NC2CCSc3ccccc32)ccc1Cl (stereo not drawn)	102*	-7	21	96*	3
CC(NC(=S)Nc1ccc([N+](=O)[O-])cc1)c1ccncc1 (stereo not drawn)	46*	0	5	2	-3
CCCCCNCC(=O)Nc1cc(C(F)(F)F)ccc1OCCOC	48*	-3	0	-10	0
Cc1cc(NN)nc2ccc(Cl)cc12	-3	33	0	2	31*
SMILES	UHRF1 binding	PfGluPho inh	PRMT1 FP inh	MBD2 inh	M18AAP inhibitor
O=C(c1ccccc1)c1coc2ccc(O)c(Cl)c12	-1	1	0	2	9
O=C1CCC/C(=N\NC(=O)c2ccc(NS(=O)(=O)c3ccc(Br)cc3)cc2)C1	1	-7	-3	-3	30*
C[C@H](O)[C@@H]1C(=O)N2CCc3c([nH]c4c(-c5ccc6c(c5)OCO6)cccc34)[C@@H]2C[C@@H]1N(C)C(=O)NC1CCCCC1	2	nt	-1	2	nt
CCCN1C(=O)/C(=C/c2c(N3CCNC(=O)C3CC(=O)OCC)nc3c(C)cccn3c2=O)SC1=S (stereo not drawn)	nt	60*	nt	nt	4
CCn1c(=O)c(-c2cc(=O)[nH][nH]2)c(O)c2ccccc21	-1	-1	7	-5	31*
O=C(O)CN1CCN(Cc2ccccc2)C1=O	0	-3	0	1	-10
CCOC(=O)CSc1nnc(-c2ccccc2)o1	-1	-1	0	-3	-2
